In PubChem BioAssay (NCI):
About 79,000 compounds went through this panel and 15% of them were active in at least one assay; those are over-represented in the sample as a whole. Values without a mark were called inactive. The source made the active and inactive calls. Cut-off read from the data, not from the text of the source: active = growth inhibition above about 70%; inactive = the rest.

Assay: NCI Yeast Anticancer Drug Screen. Data for the rad14 strain (AID 159);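 note: 0% = growth of vehicle-treated control cultures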
Conditions: S. cerevisiae rad14 strain growth inhibition, hits give high values
Procedure: Growth inhibition of yeast strains with defined genetic alterations is measured as a screen for potential anti-cancer activity. Selected strains with alterations in DNA damage repair or cell cycle control were exposed to compounds and growth inhibition was measured relative to vehicle treated controls. The strain used in this assay is rad14

SMILES | growth inhibition (at 1.2 µM) [%] | growth inhibition (at 3.7 µM) [%] | growth inhibition (at 11.0 µM) [%] | growth inhibition (at 33.0 µM) [%] | growth inhibition (at 100.0 µM)
C=C(C(=C)n1nnc(C(=O)OC)c1C(=O)OC)n1nnc(C(=O)OC)c1C(=O)OC | 1 | 3 | 3 | 3 | 1%
CCCCN(CCCC)C(=O)/C=C/c1ccccc1 | -1 | -9 | -3 | 23 | 65%
COc1nc2c(c(=O)n1C)N=C(c1ccccc1)[C@H](C(CC(=O)c1ccccc1)c1ccccc1)C(c1ccccc1)N2 (stereo not given in full) | -1 | -10 | -1 | 31 | 57%
COc1cc(O)c(O)c(C(C)(C)C)c1 | -1 | -3 | 5 | 10 | 19%
O=C1C=C(N2CCN(c3ccccn3)CC2)C(=O)c2c(O)ccc(O)c21 | 9 | 14 | 29 | 69 | 87% (active)
Nc1cc(N)c(N=Nc2cccc3c(S(=O)(=O)O)cccc23)cc1N=Nc1cc([N+](=O)[O-])ccc1O | -17 | -22 | -19 | -18 | 47%
c1ccc(-c2cnc3ccccc3c2)cc1 | -2 | 0 | -1 | 18 | 99% (active)
C[C@@](O)(/C=C/[C@H]1CC=CC(=O)O1)[C@@H](C[C@@H](O)\C=C/C=C\C=C\CO)OP(=O)(O)O | 9 | 13 | 11 | 50 | 94% (active)
